Data as given in PubChem BioAssay AID2688 (National Center for Advancing Translational Sciences (NCATS), 2010).
Some of the results follow. Records with an inconclusive call do not appear. Active and inactive are the calls of the source.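 Rule for the calls: active = compounds whose IC50 for blocking JMJD2E demethylation is below 100 µM; inconclusive = dose dependent effect but IC50 above 100 µM; inactive = the rest.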

The molecules below were run against Lysine-specific demethylase 4E (Homo sapiens) (UniProt B2RXH2) (assay: MALDI-TOF-MS Assay for Inhibitors of Human Jumonji Domain Containing 2E (JMJD2E)). Details: recombinant JMJD2E demethylation.
Chain of Lysine-specific demethylase 4E (Homo sapiens) (B2RXH2 1-337 limits assumed): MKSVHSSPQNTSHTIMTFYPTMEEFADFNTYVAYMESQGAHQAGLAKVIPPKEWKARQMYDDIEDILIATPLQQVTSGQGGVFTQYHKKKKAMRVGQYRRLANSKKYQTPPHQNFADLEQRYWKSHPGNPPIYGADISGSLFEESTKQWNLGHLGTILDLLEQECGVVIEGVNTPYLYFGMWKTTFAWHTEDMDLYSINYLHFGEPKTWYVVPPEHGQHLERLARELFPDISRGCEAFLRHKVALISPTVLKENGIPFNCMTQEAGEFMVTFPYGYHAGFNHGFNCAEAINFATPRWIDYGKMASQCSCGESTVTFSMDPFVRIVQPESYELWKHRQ
Description: The fine interplay among methylation states of several lysine residues on the tails of histone proteins is a major determinant of the transcriptional state of the associated DNA coding regions and is commonly referred to as the histone code. Histone lysine demethylases catalyze the removal of methyl groups from methylated lysine sidechains on histones H3 and H4, thus antagonizing the reactions catalyzed by histone lysine methyltransferases. […] In search for novel inhibitors of JMJD2E demethylase, a member of the largest set of histone demethylases belonging to the Fe(II) and 2-oxoglutarate oxygenase (2OG) superfamily, we performed a quantitative high-throughput screen (Inglese 2006). See AID 2147 for details on the primary screen. […]
For the MS assays, JMJD2E (2 uM), FAS (10 uM) and SA (100 uM) in HEPES buffer, 50 mM, pH 7.5, were incubated with inhibitor (stock solutions in DMSO, final in-assay concentration varied, but final DMSO concentration was 5% of assay mix) for 15 min at room temperature. […] The relative intensities of different methylation states observed in the mass spectra were then used to calculate percentage demethylation, and IC50s were calculated from the variation in percentage demethylation at different inhibitor concentrations.

| SMILES | Potency |
| --- | --- |
| Nc1ccc(Nc2cc(O)c3ncccc3c2)cc1 | 20.2 µM (active) |
| Oc1ccc(/C=C/c2c(F)cccc2F)c2cccnc12 | 89.6 µM (active) |
